Source: PubChem BioAssay (Tox21)
Inconclusive results are not listed. Unmarked numbers belong to inactive results. Activity calls are given as the source filed them. The call rests on the fitted dose curve; in most records, active means well fitted cell-killing curve with a large enough effect in the repeat runs; inconclusive means weak or mixed curves; inactive means flat fitted curve, though single readings scatter.
On the % scale 0 is the no-effect control and ±100 the full control effect; potency means the concentration at half of the fitted maximal effect.

Test: qHTS assay to identify small molecule antagonists of the estrogen related receptor (ERR) signaling pathway from Tox21 library - cell viability counter screen (AID 1224834); further: nearly all actives have a fitted effect of over 30% in size
Conditions: ERR reporter cells viability, CellTiter-Fluor, 17.5 h; series mostly up to 92.4 µM; viability change, negative = cytotoxic: at the top concentration
In short: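 CellTiter-Fluor fluorescence measured; ERR cells; 17.5 h compound incubation at 37 C; 30 min reagent step.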
For O=C(O)CNC(=O)c1ccc([N+](=O)[O-])cc1, the “viability change, negative = cytotoxic” value was -3.16%.
In the case of Cn1cc(S(C)=O)c(=O)c2ccc(F)cc21 (stereo not given), the “viability change, negative = cytotoxic” value is reported as 1.14% [at 42.5 µM].
For C=CCOCC(CC)(CO)COCC=C, the “viability change, negative = cytotoxic” value was 7.23%.
With CC(=O)Nc1ccc(S(N)(=O)=O)cc1 the “viability change, negative = cytotoxic” value was 8.03%.
For C=C1CC[C@H]2C[C@@H]1C2(C)C, the “viability change, negative = cytotoxic” value was 5.7%.
With CCCCCCCCS(=O)(=O)Cl the “viability change, negative = cytotoxic” value was 4.38%.
With C=C[Si](OC(=C)C)(OC(=C)C)OC(=C)C the “viability change, negative = cytotoxic” value was 0.0638%.
With O=C1NC(=O)[C@@]2(CCOc3ccc(F)cc32)N1 the “viability change, negative = cytotoxic” value was 2.9% [at 42.5 µM].
With CC/C=C\CC/C=C/CO the “viability change, negative = cytotoxic” value was -2.07%.
In the case of CN1CCCC1, the “viability change, negative = cytotoxic” value is reported as 0.595%.
In the case of O=c1cc(CO)occ1O, the “viability change, negative = cytotoxic” value is reported as 0.0114% [at 42.5 µM].
For CC(=O)CC(C)C, the “viability change, negative = cytotoxic” value was 0.14%.
In the case of CO[Si](CCCOCC1CO1)(OC)OC (stereo not given), the Potency is reported as “inactive”.
With CCN(CC)CCNC(=O)c1cc(S(C)(=O)=O)ccc1OC the “viability change, negative = cytotoxic” value was -0.815% [at 42.5 µM].
For N=C(N)c1ccccc1, the “viability change, negative = cytotoxic” value was 1.35%.
For O=c1cc(-c2ccccc2)oc2ccccc12, the “viability change, negative = cytotoxic” value was -15%.
With COc1ccc2c(c1)CCCC2=O the “viability change, negative = cytotoxic” value was 5.2% [at 42.5 µM].
With NC(=O)c1cn(Cc2c(F)cccc2F)nn1 the “viability change, negative = cytotoxic” value was 5.05% [at 42.5 µM].
In the case of NC(CSCC(=O)O)C(=O)O (stereo not given), the “viability change, negative = cytotoxic” value is reported as 1.06% [at 42.5 µM].
With O=C1CCCCCCCCCCCN1 the Potency was “inactive”.
In the case of COc1ccc(CCN(C)CCCC(C#N)(c2cc(OC)c(OC)c(OC)c2)C(C)C)cc1OC (stereo not given), the Potency is reported as 29.8 µM (active).
For Cc1cnc(NS(=O)(=O)c2ccc(N)cc2)nc1, the “viability change, negative = cytotoxic” value was -0.472% [at 42.5 µM].
For CC(=O)N(CC(O)CO)c1c(I)c(C(=O)NCCO)c(I)c(C(=O)NCC(O)CO)c1I (stereo not given), the “viability change, negative = cytotoxic” value was -0.434% [at 42.5 µM].
In the case of C/C=C(\C)C#N, the “viability change, negative = cytotoxic” value is reported as 7.77%.
With COC(=O)CCSCCC(=O)OC the “viability change, negative = cytotoxic” value was 4.01%.
For COc1ccccc1OCC(O)CN1CCN(CC(=O)Nc2c(C)cccc2C)CC1 (stereo not given), the “viability change, negative = cytotoxic” value was -4.52% [at 42.5 µM].
For CN(C)CCCSc1ccccc1NC(=O)/C=C/c1ccccc1, the “viability change, negative = cytotoxic” value was 0.882% [at 42.5 µM].
With CC(=O)OCC(=O)[C@@]1(O)CC[C@H]2[C@@H]3CCC4=CC(=O)CC[C@]4(C)[C@H]3C(=O)C[C@@]21C the “viability change, negative = cytotoxic” value was 11.4% [at 42.5 µM].
In the case of N=C(N)c1ccc(OCCCOc2ccc(C(=N)N)cc2)cc1, the “viability change, negative = cytotoxic” value is reported as 5.15% [at 42.5 µM].
With CCC=O the “viability change, negative = cytotoxic” value was 2.82%.
In the case of Nc1ccccc1S(=O)(=O)O, the “viability change, negative = cytotoxic” value is reported as -0.113%.
In the case of Nc1nc2c(ncn2COC(CO)CO)c(=O)[nH]1, the “viability change, negative = cytotoxic” value is reported as 2.95% [at 42.5 µM].
With CCN(CC)CCOCCOC(=O)C1(c2ccccc2)CCCC1 the “viability change, negative = cytotoxic” value was -8.81% [at 42.5 µM].
For C[C@H]1C[C@@H](O)CC(C)(C)C1, the “viability change, negative = cytotoxic” value was 1.25%.
With CC/C=C\CCOC(C)=O the “viability change, negative = cytotoxic” value was -3.19%.
